Assay results published in PubChem BioAssay (EPA / NIEHS).
Values joined by “and” are separate entries in the source; they are usually repeats but may differ in a detail not shown here. Equal entries are not always repeated. More than one record can exist for a structure, and the calls need not agree. Active and inactive are the calls of the source. How the source made its calls: active means hit-call score of the fitted dose curve at least 0.9, where 1 is the maximum; inactive means score below 0.9.

Tests used:
[1] = ATG_GLI_CIS: Attagene CIS-FACTORIAL HepG2 Assay for human Zinc Finger Protein GLI1 (AID 2282945); details: HepG2, Attagene cis-factorial reporter mRNA, GLI element; actives raise or lower the signal
In short: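 HepG2 cells transiently transfected with cis-promoter multiplexed reporter units report endogenous transcription factor activity. After 24 h chemical exposure, reporter mRNA was quantified by RT-PCR, 6-FAM labelling, HpaI digestion and capillary electrophoresis, with bidirectional fitting against DMSO.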

[2] = target: Bile acid receptor (Homo sapiens) (UniProt Q96RI1); experiment: ATG_IR1_CIS: Attagene CIS-FACTORIAL HepG2 Assay for human Nuclear Receptor Subfamily 1 Group H Member 4 (NR1H4), IR1 submotif (AID 2282946); details: IR1 reporter transcription, actives raise or lower the signal
Sequence of Bile acid receptor (Homo sapiens) (Q96RI1 whole entry, looked up): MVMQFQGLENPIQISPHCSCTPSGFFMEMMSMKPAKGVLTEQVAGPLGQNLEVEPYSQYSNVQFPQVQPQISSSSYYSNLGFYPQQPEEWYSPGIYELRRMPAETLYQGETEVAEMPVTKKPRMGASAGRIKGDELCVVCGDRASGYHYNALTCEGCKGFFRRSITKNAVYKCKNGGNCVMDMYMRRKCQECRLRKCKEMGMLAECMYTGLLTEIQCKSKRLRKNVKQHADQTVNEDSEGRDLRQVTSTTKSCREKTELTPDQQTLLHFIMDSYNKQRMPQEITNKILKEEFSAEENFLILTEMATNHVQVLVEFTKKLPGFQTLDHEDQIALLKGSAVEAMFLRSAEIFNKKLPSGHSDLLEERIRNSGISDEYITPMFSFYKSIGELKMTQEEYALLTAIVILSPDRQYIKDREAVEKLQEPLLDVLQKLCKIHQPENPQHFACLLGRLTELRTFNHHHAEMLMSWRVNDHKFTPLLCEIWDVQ
In short: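 Readout: reporter transcript levels by RT-PCR with fluorescent capillary electrophoresis, from HepG2 cells transiently transfected with multiplexed cis-regulated reporters and dosed 24 h. Gain- or loss-of-signal fitted versus DMSO negative control.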

[3] = ATG_GRE_CIS: Attagene CIS-FACTORIAL HepG2 Assay for human Glucocorticoid Response Elements (GRE) (AID 2282947); details: HepG2 GRE cis-reporter, Attagene multiplex mRNA; actives raise or lower the signal
In short: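 Cells (HepG2) bearing transfected cis-promoter reporter transcription units were treated with chemical for 24 hours. Reporter mRNA was measured via RT-PCR with capillary electrophoresis, and activity was fitted in both directions relative to DMSO.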

[4] = ATG_ISRE_CIS: Attagene CIS-FACTORIAL HepG2 Assay for human Interferon Regulatory Factor 1 (IRF1) binding to an Interferon-Stimulated Response Element (ISRE) (AID 2282948); details: HepG2 ISRE cis-reporter (Attagene), mRNA transcription readout; actives raise or lower the signal
In short: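 Multiplexed mRNA reporter readout in human liver HepG2 cells: cis-element-driven reporters transfected, compound added for 24 h, transcripts amplified, fluorescently labelled and sized by capillary electrophoresis; curve fitting bidirectional against DMSO.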

[5] = ATG_M_32_CIS: Attagene CIS-FACTORIAL HepG2 Assay for M32 Transcription Factor (Internal Marker) (AID 2282949); details: HepG2 Attagene cis-factorial M32 reporter, mRNA; actives raise or lower the signal;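 further: background control marker of the multiplexed CIS panel rather than a real target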
In short: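 HepG2 transfectants (cis-regulated reporter transcription units) dosed 24 h. Reporter mRNA by RT-PCR plus CE, analysed as gain or loss relative to DMSO.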

[6] = ATG_M_06_CIS: Attagene CIS-FACTORIAL HepG2 Assay for M06 Transcription Factor (Internal Marker) (AID 2282950); details: HepG2 Attagene CIS-FACTORIAL M06 internal marker reporter; actives raise or lower the signal
In short: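 HepG2 cells transiently transfected with cis-regulated multiple reporter transcription units were exposed to chemical for 24 h; reporter mRNA was quantified by RT-PCR, 6-FAM primer labelling, HpaI digestion and capillary electrophoresis, fitted bidirectionally against DMSO.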

[7] = target: Hypoxia-inducible factor 1-alpha (Homo sapiens) (UniProt Q16665); experiment: ATG_HIF1a_CIS: Attagene CIS-FACTORIAL HepG2 Assay for human Hypoxia Inducible Factor 1 (HIF1A) (AID 2282951); details: HepG2 Attagene cis-factorial HIF1a reporter transcription; actives raise or lower the signal
Sequence of Hypoxia-inducible factor 1-alpha (Homo sapiens) (Q16665 whole entry, looked up): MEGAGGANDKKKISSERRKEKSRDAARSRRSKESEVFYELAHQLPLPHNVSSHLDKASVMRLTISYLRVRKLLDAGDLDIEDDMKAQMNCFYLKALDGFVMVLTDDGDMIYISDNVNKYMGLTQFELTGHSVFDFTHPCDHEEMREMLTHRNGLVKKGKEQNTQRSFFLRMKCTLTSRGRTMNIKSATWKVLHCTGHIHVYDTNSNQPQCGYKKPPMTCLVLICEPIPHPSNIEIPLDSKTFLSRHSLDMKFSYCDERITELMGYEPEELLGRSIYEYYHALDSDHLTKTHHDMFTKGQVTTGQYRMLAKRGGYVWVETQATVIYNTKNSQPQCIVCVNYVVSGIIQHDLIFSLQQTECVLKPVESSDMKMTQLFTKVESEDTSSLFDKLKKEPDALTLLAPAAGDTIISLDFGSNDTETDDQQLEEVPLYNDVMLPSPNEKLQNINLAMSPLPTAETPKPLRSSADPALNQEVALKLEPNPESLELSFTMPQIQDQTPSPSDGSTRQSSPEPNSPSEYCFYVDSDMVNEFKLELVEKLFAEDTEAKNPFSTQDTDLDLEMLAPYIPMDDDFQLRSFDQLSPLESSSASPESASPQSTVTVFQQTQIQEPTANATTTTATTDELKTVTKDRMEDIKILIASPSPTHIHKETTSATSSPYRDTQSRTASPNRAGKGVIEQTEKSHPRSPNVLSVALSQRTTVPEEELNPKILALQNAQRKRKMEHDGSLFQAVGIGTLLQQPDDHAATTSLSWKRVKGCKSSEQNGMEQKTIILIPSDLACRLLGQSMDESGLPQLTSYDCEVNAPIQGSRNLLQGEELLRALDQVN
In short: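 Endogenous-TF cis reporter readout, human HepG2 cells, 24 h incubation; mRNA detected via RT-PCR and capillary electrophoresis fluorescence; DMSO-normalised bidirectional fitting.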

[8] = target: Heat shock factor protein 1 (Homo sapiens) (UniProt Q00613); experiment: ATG_HSE_CIS: Attagene CIS-FACTORIAL HepG2 Assay for human Heat Shock Transcription Factor 1 (HSE) (AID 2282953); details: HepG2 HSE cis-reporter, Attagene RNA transcription; actives raise or lower the signal
Sequence of Heat shock factor protein 1 (Homo sapiens) (Q00613 whole entry, looked up): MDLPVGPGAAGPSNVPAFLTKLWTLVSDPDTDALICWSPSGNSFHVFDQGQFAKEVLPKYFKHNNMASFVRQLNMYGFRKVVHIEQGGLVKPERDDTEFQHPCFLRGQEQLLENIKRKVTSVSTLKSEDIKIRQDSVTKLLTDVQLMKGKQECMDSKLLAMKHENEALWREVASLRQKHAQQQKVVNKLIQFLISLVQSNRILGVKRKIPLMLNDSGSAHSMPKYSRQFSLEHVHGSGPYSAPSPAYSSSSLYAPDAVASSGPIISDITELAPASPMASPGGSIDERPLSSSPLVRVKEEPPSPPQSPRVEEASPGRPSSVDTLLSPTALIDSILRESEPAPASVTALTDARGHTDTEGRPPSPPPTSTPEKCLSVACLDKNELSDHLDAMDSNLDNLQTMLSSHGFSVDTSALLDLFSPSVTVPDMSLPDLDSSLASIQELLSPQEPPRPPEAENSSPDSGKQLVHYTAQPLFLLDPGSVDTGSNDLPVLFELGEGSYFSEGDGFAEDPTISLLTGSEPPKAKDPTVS
In short: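 HepG2 cells transiently transfected with multiple reporter transcription units under cis-regulatory promoter control, measuring endogenous transcription factor activity. After 24 h chemical exposure, reporter mRNA quantified by RT-PCR, fluorescent labelling, HpaI digestion and capillary electrophoresis; bidirectional fit versus DMSO.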

[9] = ATG_MRE_CIS: Attagene CIS-FACTORIAL HepG2 Assay for human Metal Responsive Element (MRE) (AID 2282954); details: HepG2 MRE cis-reporter transcription, Attagene multiplex; actives raise or lower the signal
In short: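 Cells were transfected with cis-promoter reporter transcription units, then dosed for 24 h. RNA was reverse-transcribed, amplified, fluorescently labelled and resolved by capillary electrophoresis, and activity was fitted in both directions relative to DMSO.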

[10] = ATG_PBREM_CIS: Attagene CIS-FACTORIAL HepG2 Assay for human Phenobarbital-responsive Enhancer Module (PBREM) (AID 2282955); details: HepG2 PBREM cis-reporter, Attagene multiplexed transcription; actives raise or lower the signal
In short: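 Readout: reporter mRNA, fluorescent RT-PCR fragments separated by capillary electrophoresis. System: HepG2 transiently transfected with cis-regulated reporter units. Exposure: 24 h. Analysis: bidirectional, DMSO baseline.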

[11] = target: Paired box protein Pax-6 (Homo sapiens) (UniProt P26367); experiment: ATG_Pax6_CIS: Attagene CIS-FACTORIAL HepG2 Assay for human Paired Box 6 (PAX6) (AID 2282956); details: HepG2 CIS-FACTORIAL PAX6 reporter transcription, RNA readout; actives raise or lower the signal
Sequence of Paired box protein Pax-6 (Homo sapiens) (P26367 whole entry, looked up): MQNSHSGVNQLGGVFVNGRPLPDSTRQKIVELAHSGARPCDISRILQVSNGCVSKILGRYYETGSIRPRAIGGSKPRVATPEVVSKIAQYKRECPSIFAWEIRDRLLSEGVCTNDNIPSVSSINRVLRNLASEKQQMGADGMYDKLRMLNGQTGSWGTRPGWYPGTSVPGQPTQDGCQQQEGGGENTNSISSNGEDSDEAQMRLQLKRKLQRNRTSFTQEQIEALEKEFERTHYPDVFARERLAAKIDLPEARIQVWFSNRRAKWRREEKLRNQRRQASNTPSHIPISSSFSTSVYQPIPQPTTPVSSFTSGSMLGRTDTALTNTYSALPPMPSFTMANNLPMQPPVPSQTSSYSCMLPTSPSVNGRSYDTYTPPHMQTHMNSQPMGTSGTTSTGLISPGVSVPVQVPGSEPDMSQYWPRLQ
In short: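 Fluorescent RT-PCR products separated by capillary electrophoresis report PAX6-linked promoter mRNA in HepG2 cells 24 h post-dose. Curves fitted bidirectionally, DMSO as negative control.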

[12] = ATG_PXRE_CIS: Attagene CIS-FACTORIAL HepG2 Assay for human Pregnane X Receptor Element (PXRE) (AID 2282957); details: HepG2 Attagene CIS-FACTORIAL PXRE reporter, mRNA; actives raise or lower the signal
In short: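 Reporter transcripts under endogenous PXR-responsive cis-regulation quantified from total RNA of transfected HepG2 cells 24 h post-dosing, via RT-PCR with fluorescent primer extension and capillary electrophoresis. Gain or loss of signal fitted against DMSO baseline.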

[13] = ATG_PPRE_CIS: Attagene CIS-FACTORIAL HepG2 Assay for human Peroxisome Proliferator-activated Response Element (PPRE) (AID 2282958); details: HepG2 PPRE cis-element reporter, Attagene transcription factor profiling; actives raise or lower the signal
In short: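 After human HepG2 hepatoma cells were transiently transfected with cis-promoter reporter constructs, they were exposed to test chemicals for 24 hours. Reporter RNA was then reverse-transcribed, PCR-amplified, FAM-labeled, HpaI-digested and quantified by capillary electrophoresis.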

[14] = ATG_RORE_CIS: Attagene CIS-FACTORIAL HepG2 Assay for human RAR-related Orphan Receptor Element (RORE) (AID 2282959); details: HepG2 Attagene cis-factorial RORE reporter, mRNA; actives raise or lower the signal
In short: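 Measured here: transcript induction of a cis-regulated reporter in HepG2 cells transiently transfected via FuGene 6. After 24 h, RNA was processed by RT-PCR and fluorescent capillary electrophoresis; DMSO defined baseline activity.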

[15] = ATG_Sox_CIS: Attagene CIS-FACTORIAL HepG2 Assay for human SRY-box transcription factor (SOX) (AID 2282960); details: HepG2 Attagene cis-factorial SOX reporter, mRNA; actives raise or lower the signal
In short: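 Using transiently transfected HepG2 cells, reporter transcription driven by cis elements was assessed 24 h after dosing. Signal was fluorescence of capillary-separated RT-PCR products, with DMSO defining baseline activity.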

[16] = target: Transcription factor Sp1 (Homo sapiens) (UniProt P08047); experiment: ATG_Sp1_CIS: Attagene CIS-FACTORIAL HepG2 Assay for human Specificity Protein 1 (Sp1) (AID 2282961); details: HepG2 Sp1 cis-reporter transcription, actives raise or lower the signal
Sequence of Transcription factor Sp1 (Homo sapiens) (P08047 whole entry, looked up): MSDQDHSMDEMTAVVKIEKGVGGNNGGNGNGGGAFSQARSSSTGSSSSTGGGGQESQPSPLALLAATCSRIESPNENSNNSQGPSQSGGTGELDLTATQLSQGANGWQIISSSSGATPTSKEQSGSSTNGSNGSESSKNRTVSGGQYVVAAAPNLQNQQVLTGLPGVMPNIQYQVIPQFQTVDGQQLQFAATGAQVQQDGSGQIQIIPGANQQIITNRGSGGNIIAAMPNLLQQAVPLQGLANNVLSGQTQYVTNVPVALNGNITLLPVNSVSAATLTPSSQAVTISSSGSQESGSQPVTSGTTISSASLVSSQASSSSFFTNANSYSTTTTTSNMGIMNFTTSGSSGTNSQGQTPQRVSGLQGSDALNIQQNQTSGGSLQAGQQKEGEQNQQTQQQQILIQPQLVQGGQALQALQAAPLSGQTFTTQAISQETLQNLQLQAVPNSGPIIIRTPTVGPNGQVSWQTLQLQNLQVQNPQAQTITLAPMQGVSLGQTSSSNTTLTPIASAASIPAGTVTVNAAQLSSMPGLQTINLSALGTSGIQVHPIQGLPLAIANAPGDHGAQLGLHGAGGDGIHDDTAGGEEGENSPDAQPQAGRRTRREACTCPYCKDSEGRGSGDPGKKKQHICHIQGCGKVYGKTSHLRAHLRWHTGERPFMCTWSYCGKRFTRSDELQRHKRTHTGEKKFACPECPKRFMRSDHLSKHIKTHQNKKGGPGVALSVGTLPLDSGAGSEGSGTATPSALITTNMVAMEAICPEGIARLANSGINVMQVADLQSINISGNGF
In short: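 After transient transfection of HepG2 cells with cis-promoter reporter units and 24 h chemical treatment, reporter transcripts were quantified by RT-PCR and capillary electrophoresis fluorescence. Gain- and loss-of-signal fitted against DMSO.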

[17] = ATG_SREBP_CIS: Attagene CIS-FACTORIAL HepG2 Assay for human Sterol Regulatory Element Binding (SREBP) (AID 2282962); details: HepG2 Attagene cis-factorial SREBP reporter, mRNA; actives raise or lower the signal
In short: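 Endogenous factor activity is measured in HepG2 through multiplexed reporter units under cis-element control. Following a 24 h incubation, reporter transcripts are reverse-transcribed, PCR-amplified and sized by capillary electrophoresis; activity is fitted in both directions relative to DMSO.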

[18] = target: Signal transducer and activator of transcription 3 (Homo sapiens) (UniProt P40763); experiment: ATG_STAT3_CIS: Attagene CIS-FACTORIAL HepG2 Assay for human Signal Transducer and Activator of Transcription 3 (STAT3) (AID 2282963); details: HepG2, Attagene cis-factorial STAT3 reporter transcription; actives raise or lower the signal
Sequence of Signal transducer and activator of transcription 3 (Homo sapiens) (P40763 whole entry, looked up): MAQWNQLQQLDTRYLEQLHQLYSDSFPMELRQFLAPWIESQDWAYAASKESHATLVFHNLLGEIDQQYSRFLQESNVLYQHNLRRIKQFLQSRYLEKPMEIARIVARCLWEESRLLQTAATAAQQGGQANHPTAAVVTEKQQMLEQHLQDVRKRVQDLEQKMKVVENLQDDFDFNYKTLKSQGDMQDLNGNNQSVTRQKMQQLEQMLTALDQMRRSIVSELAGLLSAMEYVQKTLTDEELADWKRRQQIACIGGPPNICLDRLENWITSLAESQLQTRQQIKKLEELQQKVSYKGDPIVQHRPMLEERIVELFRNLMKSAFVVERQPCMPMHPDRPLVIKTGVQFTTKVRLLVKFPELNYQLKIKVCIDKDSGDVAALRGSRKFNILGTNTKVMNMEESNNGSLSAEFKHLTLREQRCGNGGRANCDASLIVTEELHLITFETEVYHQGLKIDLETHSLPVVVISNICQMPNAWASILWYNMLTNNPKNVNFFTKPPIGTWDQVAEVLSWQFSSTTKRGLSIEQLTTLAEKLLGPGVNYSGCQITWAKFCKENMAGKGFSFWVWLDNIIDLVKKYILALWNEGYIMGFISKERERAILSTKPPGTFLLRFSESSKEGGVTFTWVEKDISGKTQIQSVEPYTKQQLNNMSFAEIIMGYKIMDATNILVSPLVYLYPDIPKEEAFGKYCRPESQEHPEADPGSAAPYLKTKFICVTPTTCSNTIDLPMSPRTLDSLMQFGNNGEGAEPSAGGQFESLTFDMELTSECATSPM
In short: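 HepG2, MRTU-transfected, 24 h dosing. RNA → RT → PCR → FAM label → HpaI → CE. Bidirectional fit vs DMSO.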

[19] = ATG_TA_CIS: Attagene CIS-FACTORIAL HepG2 Assay for human TA Basal Promoter (AID 2282964); details: HepG2 Attagene CIS-factorial TA basal promoter reporter; actives raise or lower the signal
In short: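 HepG2 cells transiently transfected with multiplexed cis-promoter reporter units, dosed 24 h. Reporter mRNA measured by RT-PCR, 6-FAM labelling, HpaI digestion and capillary electrophoresis; bidirectional fit versus DMSO baseline, serving as background control.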

[20] = target: Hepatocyte nuclear factor 6 (Homo sapiens) (UniProt Q9UBC0); experiment: ATG_HNF6_CIS: Attagene CIS-FACTORIAL HepG2 Assay for human Hepatocyte Nuclear Factor 6 (HNF6) (AID 2282952); details: HepG2 Attagene cis-factorial HNF6 reporter transcription; actives raise or lower the signal
Sequence of Hepatocyte nuclear factor 6 (Homo sapiens) (Q9UBC0 whole entry, looked up): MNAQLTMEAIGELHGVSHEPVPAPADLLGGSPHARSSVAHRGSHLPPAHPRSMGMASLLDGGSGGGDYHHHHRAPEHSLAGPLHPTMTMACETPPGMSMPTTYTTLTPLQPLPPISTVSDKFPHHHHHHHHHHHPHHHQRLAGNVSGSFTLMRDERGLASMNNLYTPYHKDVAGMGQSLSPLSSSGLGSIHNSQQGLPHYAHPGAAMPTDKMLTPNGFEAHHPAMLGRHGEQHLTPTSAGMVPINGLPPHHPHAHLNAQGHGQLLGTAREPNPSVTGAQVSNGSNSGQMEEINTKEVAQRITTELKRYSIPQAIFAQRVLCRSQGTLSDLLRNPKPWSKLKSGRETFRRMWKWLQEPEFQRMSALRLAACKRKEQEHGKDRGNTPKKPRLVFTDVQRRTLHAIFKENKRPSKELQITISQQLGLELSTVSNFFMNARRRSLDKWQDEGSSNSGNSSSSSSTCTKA
In short: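 Endogenous factor activity read in transiently transfected HepG2 via promoter-regulated reporter transcripts. RNA harvested 24 h post-dosing, reverse-transcribed, PCR-amplified, FAM-labelled, HpaI-digested and resolved by capillary electrophoresis; fitted in both directions against DMSO.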

Measured: AC50

CCCOc1ccc(S(=O)(=O)N2CCN(CC)CC2)cc1-c1nc2c(CC)n(Cc3ccccn3)nc2c(=O)[nH]1
active: [2] 100 µM | [4] 70 µM | [7] 19.8 µM | [9] 34.8 µM | [10] 2.66 µM | [11] 40.2 µM | [12] 1.18 µM | [14] 2.63 µM | [17] 27.5 µM
not listed: [20]
inactive: all other assays above

CC(C)CCCCCCOC(=O)C1CCCCC1C(=O)OCCCCCCC(C)C (configuration not stated)
active: [12] 1.17 µM
not listed: [8] | [10] | [13]
inactive: all other assays above

O=S(=O)(O)c1ccc(N=Nc2c(O)ccc3cc(S(=O)(=O)O)ccc23)cc1
not listed: [13]
inactive: all other assays above

NCC(F)(F)C(F)(F)C(F)(F)C(F)(F)F
not listed: [13]
inactive: all other assays above

NC(=O)N(O)[C@@H]1COc2cc(OCc3ccccc3)ccc21
not listed: [13]
inactive: all other assays above

Cc1cccc(O)c1C
active: [2] 23.7 µM | [12] 31.1 µM
inactive: [1] | [2] | [3] | [4] | [5] | [6] | [7] | [8] | [9] | [10] | [11] | [12] | [13] | [14] | [15] | [16] | [17] | [18] | [19]

OC(O)(C(F)C(O)(O)C(F)(F)F)C(F)(F)F
active: [4] 27.8 µM and 9.44 µM | [16] 64.6 µM and 96.6 µM | [17] 66.4 µM and 37.5 µM
not listed: [13] | [20]
inactive: all other assays above
